# Assay results as given in paper PMC7862700, “An all-to-all approach to the identification of sequence-specific readers for epigenetic DNA modifications on cytosine”.
# Molecular target: ETV5 (Homo sapiens, UniProt P41161 1-510)
# Experiment: DAPPL (digital affinity profiling via proximity ligation, sequencing); 10 mM Tris-HCl pH 7.5, 50 mM NaCl, 1 mM DTT, 4% glycerol, room temperature, 30 min; GST-TFs on glutathione beads, 16-mer random dsDNA library, 0.1% formaldehyde crosslink after washing; high values mean tight binding
# Settings: protein: recombinant; tags: N-terminal GST; dsDNA, one strand shown
# Procedure, shortened: (§1)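 Human transcription factors were made in yeast as GST fusions, captured on glutathione beads and barcoded with DNA. With a tag-only sample included, the pool was incubated with 200 nmole of a random double-stranded 16-mer DNA library in Tris/NaCl/DTT/glycerol buffer at room temperature for 30 min, then crosslinked with 0.1% formaldehyde after washing, ligated by proximity, amplified and sequenced. For binding signal, each hexamer's read frequency for a factor is divided by its frequency for the tag-only sample.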
# Chain of ETV5 (P41161 whole entry): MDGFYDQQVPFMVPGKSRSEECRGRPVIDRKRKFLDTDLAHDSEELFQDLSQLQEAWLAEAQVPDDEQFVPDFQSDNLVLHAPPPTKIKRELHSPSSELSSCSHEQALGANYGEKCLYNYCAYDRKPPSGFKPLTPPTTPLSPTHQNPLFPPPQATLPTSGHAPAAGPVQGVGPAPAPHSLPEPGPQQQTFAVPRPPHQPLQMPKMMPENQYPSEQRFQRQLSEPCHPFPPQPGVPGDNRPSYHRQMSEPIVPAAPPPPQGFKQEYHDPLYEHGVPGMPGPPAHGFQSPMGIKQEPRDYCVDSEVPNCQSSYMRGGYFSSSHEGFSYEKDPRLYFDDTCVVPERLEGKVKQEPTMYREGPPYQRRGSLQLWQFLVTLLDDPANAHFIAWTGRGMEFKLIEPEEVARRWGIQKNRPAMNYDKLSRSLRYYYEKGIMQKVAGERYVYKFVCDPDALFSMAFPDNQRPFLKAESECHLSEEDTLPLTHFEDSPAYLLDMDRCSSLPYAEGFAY
row,Sequence,binding signal
1,TACCGC,"1.06 fold enrichment (6-mer frequency, TF over GST control)"
2,TGCATA,"1.14 fold enrichment (6-mer frequency, TF over GST control)"
3,AAGTCA,"1.23 fold enrichment (6-mer frequency, TF over GST control)"
4,CGCTCA,"1.19 fold enrichment (6-mer frequency, TF over GST control)"
5,TCACCC,"1.18 fold enrichment (6-mer frequency, TF over GST control)"
6,CTCAGT,"1.14 fold enrichment (6-mer frequency, TF over GST control)"
7,CCTCGG,"1.2 fold enrichment (6-mer frequency, TF over GST control)"
8,TGATGT,"1.22 fold enrichment (6-mer frequency, TF over GST control)"
9,TCCGTT,"1.49 fold enrichment (6-mer frequency, TF over GST control)"
10,CGGTTT,"1.21 fold enrichment (6-mer frequency, TF over GST control)"
11,CTACGT,"1.09 fold enrichment (6-mer frequency, TF over GST control)"
12,TCACAT,"1.28 fold enrichment (6-mer frequency, TF over GST control)"
13,TCAATG,"1.02 fold enrichment (6-mer frequency, TF over GST control)"
14,ACCACT,"1.29 fold enrichment (6-mer frequency, TF over GST control)"
15,TTGTTG,"1.08 fold enrichment (6-mer frequency, TF over GST control)"
16,GGCATT,"1.05 fold enrichment (6-mer frequency, TF over GST control)"
17,CCTAGA,"1.01 fold enrichment (6-mer frequency, TF over GST control)"
18,ACCTTG,"1.2 fold enrichment (6-mer frequency, TF over GST control)"
19,AACGGC,"1.29 fold enrichment (6-mer frequency, TF over GST control)"
20,TCATGC,"1.09 fold enrichment (6-mer frequency, TF over GST control)"

row,Sequence,binding signal
1,AAACGG,"1.27 fold enrichment (6-mer frequency, TF over GST control)"
2,CCTGTA,"1.26 fold enrichment (6-mer frequency, TF over GST control)"
3,TACAGG,"1.24 fold enrichment (6-mer frequency, TF over GST control)"
4,ACCGCC,"1.23 fold enrichment (6-mer frequency, TF over GST control)"
5,ATCACA,"1.13 fold enrichment (6-mer frequency, TF over GST control)"
6,CCTACC,"1.35 fold enrichment (6-mer frequency, TF over GST control)"
7,TGCTGA,"1.07 fold enrichment (6-mer frequency, TF over GST control)"
8,TGCAAT,"1.21 fold enrichment (6-mer frequency, TF over GST control)"
9,TGTATA,"1.15 fold enrichment (6-mer frequency, TF over GST control)"
10,GGCTTA,"1.03 fold enrichment (6-mer frequency, TF over GST control)"
11,AAAGGG,"1.21 fold enrichment (6-mer frequency, TF over GST control)"
12,GCCTCC,"1.31 fold enrichment (6-mer frequency, TF over GST control)"
13,GATATC,"1.6 fold enrichment (6-mer frequency, TF over GST control)"
14,TACCCA,"1.11 fold enrichment (6-mer frequency, TF over GST control)"
15,CTGACC,"1.32 fold enrichment (6-mer frequency, TF over GST control)"
16,CCATCA,"1.23 fold enrichment (6-mer frequency, TF over GST control)"
17,TACGTC,"1.13 fold enrichment (6-mer frequency, TF over GST control)"
18,ATACGT,"1.13 fold enrichment (6-mer frequency, TF over GST control)"
19,GGATAT,"1.71 fold enrichment (6-mer frequency, TF over GST control)"
20,GGTCTA,"1.11 fold enrichment (6-mer frequency, TF over GST control)"

# Molecular target: HSF1 (Homo sapiens, UniProt Q00613 1-529)
# Experiment: as above
# Settings: protein: recombinant; tags: N-terminal GST; chain copies: 3; dsDNA, one strand shown
# Procedure, shortened: as §1
# Chain of HSF1 (Q00613 whole entry): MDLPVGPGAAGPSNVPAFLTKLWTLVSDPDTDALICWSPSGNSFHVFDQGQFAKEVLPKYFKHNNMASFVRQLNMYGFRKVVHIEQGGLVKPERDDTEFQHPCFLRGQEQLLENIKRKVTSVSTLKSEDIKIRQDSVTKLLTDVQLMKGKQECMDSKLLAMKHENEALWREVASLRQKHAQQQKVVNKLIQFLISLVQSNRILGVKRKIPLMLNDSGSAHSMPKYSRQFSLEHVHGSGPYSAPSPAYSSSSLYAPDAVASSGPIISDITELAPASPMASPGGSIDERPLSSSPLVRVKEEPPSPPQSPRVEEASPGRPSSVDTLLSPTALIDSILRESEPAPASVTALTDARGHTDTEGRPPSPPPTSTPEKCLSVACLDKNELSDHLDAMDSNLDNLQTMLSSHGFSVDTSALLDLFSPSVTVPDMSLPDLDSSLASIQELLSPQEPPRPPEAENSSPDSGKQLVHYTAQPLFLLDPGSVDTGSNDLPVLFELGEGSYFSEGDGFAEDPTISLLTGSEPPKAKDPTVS
row,Sequence,binding signal
1,GGCATT,"1.12 fold enrichment (6-mer frequency, TF over GST control)"
2,CCTAGA,"1.88 fold enrichment (6-mer frequency, TF over GST control)"
3,GGCTTA,"2.04 fold enrichment (6-mer frequency, TF over GST control)"

# Molecular target: T1, SPIC (Homo sapiens, UniProt Q8N5J4 1-248)
# T1 sequence: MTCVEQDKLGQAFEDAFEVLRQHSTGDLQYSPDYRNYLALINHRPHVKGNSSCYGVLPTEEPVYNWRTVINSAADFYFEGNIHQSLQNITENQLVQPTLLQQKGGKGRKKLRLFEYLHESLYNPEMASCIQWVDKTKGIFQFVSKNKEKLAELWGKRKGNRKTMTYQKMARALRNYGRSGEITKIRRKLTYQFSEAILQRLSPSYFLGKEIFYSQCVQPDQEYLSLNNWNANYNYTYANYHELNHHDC
# Experiment: as above
# Settings: protein: recombinant; tags: N-terminal GST; dsDNA, one strand shown
# Procedure, shortened: as §1
row,Sequence,binding signal
1,TACCGC,"1.15 fold enrichment (6-mer frequency, TF over GST control)"
2,TGCATA,"1.17 fold enrichment (6-mer frequency, TF over GST control)"
3,AAGTCA,"1.1 fold enrichment (6-mer frequency, TF over GST control)"
4,CGCTCA,"1.06 fold enrichment (6-mer frequency, TF over GST control)"
5,TCACCC,"1.13 fold enrichment (6-mer frequency, TF over GST control)"
6,CTCAGT,"1.24 fold enrichment (6-mer frequency, TF over GST control)"
7,CCTCGG,"1.1 fold enrichment (6-mer frequency, TF over GST control)"
8,TGATGT,"1.11 fold enrichment (6-mer frequency, TF over GST control)"
9,TCCGTT,"1.62 fold enrichment (6-mer frequency, TF over GST control)"
10,CGGTTT,"1.23 fold enrichment (6-mer frequency, TF over GST control)"
11,CTACGT,"1.17 fold enrichment (6-mer frequency, TF over GST control)"
12,TCACAT,"1.11 fold enrichment (6-mer frequency, TF over GST control)"
13,TCAATG,"1.09 fold enrichment (6-mer frequency, TF over GST control)"
14,ACCACT,"1.38 fold enrichment (6-mer frequency, TF over GST control)"
15,TTGTTG,"1.19 fold enrichment (6-mer frequency, TF over GST control)"
16,ACCTTG,"1.17 fold enrichment (6-mer frequency, TF over GST control)"
17,AACGGC,"1.12 fold enrichment (6-mer frequency, TF over GST control)"
18,TCATGC,"1.11 fold enrichment (6-mer frequency, TF over GST control)"
19,AAACGG,"1.19 fold enrichment (6-mer frequency, TF over GST control)"

row,Sequence,binding signal
1,CCTGTA,"1.23 fold enrichment (6-mer frequency, TF over GST control)"
2,TACAGG,"1.2 fold enrichment (6-mer frequency, TF over GST control)"
3,ACCGCC,"1.16 fold enrichment (6-mer frequency, TF over GST control)"
4,ATCACA,"1.09 fold enrichment (6-mer frequency, TF over GST control)"
5,CCTACC,"1.36 fold enrichment (6-mer frequency, TF over GST control)"
6,TGCTGA,"1.18 fold enrichment (6-mer frequency, TF over GST control)"
7,TGCAAT,"1.14 fold enrichment (6-mer frequency, TF over GST control)"
8,TGTATA,"1.07 fold enrichment (6-mer frequency, TF over GST control)"
9,AAAGGG,"1.22 fold enrichment (6-mer frequency, TF over GST control)"
10,GCCTCC,"1.38 fold enrichment (6-mer frequency, TF over GST control)"
11,GATATC,"1.41 fold enrichment (6-mer frequency, TF over GST control)"
12,TACCCA,"1.08 fold enrichment (6-mer frequency, TF over GST control)"
13,CTGACC,"1.37 fold enrichment (6-mer frequency, TF over GST control)"
14,CCATCA,"1.09 fold enrichment (6-mer frequency, TF over GST control)"
15,TACGTC,"1.03 fold enrichment (6-mer frequency, TF over GST control)"
16,ATACGT,"1.09 fold enrichment (6-mer frequency, TF over GST control)"
17,GGATAT,"1.53 fold enrichment (6-mer frequency, TF over GST control)"
18,GGTCTA,"1.09 fold enrichment (6-mer frequency, TF over GST control)"

# Molecular target: ELF4 (Homo sapiens, UniProt Q99607 1-663)
# Experiment: as above
# Settings: protein: recombinant; tags: N-terminal GST; dsDNA, one strand shown
# Procedure, shortened: as §1
# Chain of ELF4 (Q99607 whole entry): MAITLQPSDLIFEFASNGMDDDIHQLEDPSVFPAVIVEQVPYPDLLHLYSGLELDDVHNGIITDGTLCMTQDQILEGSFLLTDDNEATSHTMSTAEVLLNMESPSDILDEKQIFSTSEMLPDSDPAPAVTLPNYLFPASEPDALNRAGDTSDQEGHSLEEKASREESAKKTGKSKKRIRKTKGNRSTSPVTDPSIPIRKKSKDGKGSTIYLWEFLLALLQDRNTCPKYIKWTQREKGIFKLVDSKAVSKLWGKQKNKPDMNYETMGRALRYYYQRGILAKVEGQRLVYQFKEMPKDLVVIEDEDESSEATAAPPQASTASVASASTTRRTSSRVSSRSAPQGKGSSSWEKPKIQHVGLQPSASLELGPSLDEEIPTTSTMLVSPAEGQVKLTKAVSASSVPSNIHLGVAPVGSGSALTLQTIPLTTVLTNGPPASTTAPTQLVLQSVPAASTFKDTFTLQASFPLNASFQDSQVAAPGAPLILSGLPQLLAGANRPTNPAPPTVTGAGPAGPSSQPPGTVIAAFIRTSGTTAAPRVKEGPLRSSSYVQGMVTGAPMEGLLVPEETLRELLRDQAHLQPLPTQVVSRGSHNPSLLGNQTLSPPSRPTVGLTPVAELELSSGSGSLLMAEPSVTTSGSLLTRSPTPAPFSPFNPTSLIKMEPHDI
row,Sequence,binding signal
1,TACCGC,"1.1 fold enrichment (6-mer frequency, TF over GST control)"
2,TGCATA,"1.2 fold enrichment (6-mer frequency, TF over GST control)"
3,AAGTCA,"1.22 fold enrichment (6-mer frequency, TF over GST control)"
4,CGCTCA,"1.24 fold enrichment (6-mer frequency, TF over GST control)"
5,TCACCC,"1.21 fold enrichment (6-mer frequency, TF over GST control)"
6,CTCAGT,"1.21 fold enrichment (6-mer frequency, TF over GST control)"
7,CCTCGG,"1.25 fold enrichment (6-mer frequency, TF over GST control)"
8,TGATGT,"1.32 fold enrichment (6-mer frequency, TF over GST control)"
9,TCCGTT,"1.25 fold enrichment (6-mer frequency, TF over GST control)"
10,CGGTTT,"1.21 fold enrichment (6-mer frequency, TF over GST control)"
11,CTACGT,"1.24 fold enrichment (6-mer frequency, TF over GST control)"
12,TCACAT,"1.15 fold enrichment (6-mer frequency, TF over GST control)"
13,TCAATG,"1.06 fold enrichment (6-mer frequency, TF over GST control)"
14,ACCACT,"1.31 fold enrichment (6-mer frequency, TF over GST control)"
15,TTGTTG,"1.21 fold enrichment (6-mer frequency, TF over GST control)"
16,ACCTTG,"1.22 fold enrichment (6-mer frequency, TF over GST control)"
17,AACGGC,"1.24 fold enrichment (6-mer frequency, TF over GST control)"
18,TCATGC,"1.18 fold enrichment (6-mer frequency, TF over GST control)"
19,AAACGG,"1.23 fold enrichment (6-mer frequency, TF over GST control)"

row,Sequence,binding signal
1,CCTGTA,"1.25 fold enrichment (6-mer frequency, TF over GST control)"
2,TACAGG,"1.14 fold enrichment (6-mer frequency, TF over GST control)"
3,ACCGCC,"1.38 fold enrichment (6-mer frequency, TF over GST control)"
4,ATCACA,"1.1 fold enrichment (6-mer frequency, TF over GST control)"
5,CCTACC,"1.4 fold enrichment (6-mer frequency, TF over GST control)"
6,TGCTGA,"1.15 fold enrichment (6-mer frequency, TF over GST control)"
7,TGCAAT,"1.2 fold enrichment (6-mer frequency, TF over GST control)"
8,TGTATA,"1.06 fold enrichment (6-mer frequency, TF over GST control)"
9,AAAGGG,"1.19 fold enrichment (6-mer frequency, TF over GST control)"
10,GCCTCC,"1.34 fold enrichment (6-mer frequency, TF over GST control)"
11,GATATC,"1.34 fold enrichment (6-mer frequency, TF over GST control)"
12,TACCCA,"1.08 fold enrichment (6-mer frequency, TF over GST control)"
13,CTGACC,"1.41 fold enrichment (6-mer frequency, TF over GST control)"
14,CCATCA,"1.2 fold enrichment (6-mer frequency, TF over GST control)"
15,TACGTC,"1.16 fold enrichment (6-mer frequency, TF over GST control)"
16,ATACGT,"1.08 fold enrichment (6-mer frequency, TF over GST control)"
17,GGATAT,"1.38 fold enrichment (6-mer frequency, TF over GST control)"
18,GGTCTA,"1.11 fold enrichment (6-mer frequency, TF over GST control)"
